Source: PubChem
NOD2 RIPK2 PPI: NOD2-RIPK2 binding disruptors in cells, primary screen, fluorescence, CHO cells, BLA complementation | actives 0.38% (n = 360,000) | inhibition, % at 4.98 µM | CCF4 ratio | AID 624267, 2012; in the data active means inhibition above about 21%
Target sequence (O43353 whole entry, looked up): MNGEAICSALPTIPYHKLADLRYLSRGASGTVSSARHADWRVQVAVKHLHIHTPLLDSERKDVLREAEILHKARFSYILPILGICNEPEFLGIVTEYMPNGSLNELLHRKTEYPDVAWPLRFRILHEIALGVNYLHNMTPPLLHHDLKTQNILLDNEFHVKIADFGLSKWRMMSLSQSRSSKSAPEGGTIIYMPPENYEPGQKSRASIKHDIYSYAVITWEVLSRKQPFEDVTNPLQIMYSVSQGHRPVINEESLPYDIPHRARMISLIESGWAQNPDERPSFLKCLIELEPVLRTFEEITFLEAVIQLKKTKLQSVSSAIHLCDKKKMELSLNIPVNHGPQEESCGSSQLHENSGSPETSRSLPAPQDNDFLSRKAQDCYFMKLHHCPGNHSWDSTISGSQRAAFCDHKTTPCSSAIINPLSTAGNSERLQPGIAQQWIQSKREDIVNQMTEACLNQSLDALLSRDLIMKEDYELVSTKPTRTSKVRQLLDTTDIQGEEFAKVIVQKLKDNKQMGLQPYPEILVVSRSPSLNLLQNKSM
A1 inh: caspase 3/7 activation in MEF A1-2A-BIM cells, primary screen, A1 inhibitor project, cell-based, luminescence, HTS | actives 0.066% (n = 330,000) | caspase activation, % (concentration not given with the values) | AID 2462, 2010 | Caspase-Glo 3/7 luminescence, 3 h; percent of clofoctol response, vehicle zero;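 active means over half of replicate activation scores above 10%, or exactly half above 10 with the replicate mean above 10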
TLR4 MyD88 comp: inhibitors of TLR4-MyD88 association in cells, primary screen, cell-based, HeLa CL3-4, BLA complementation, FRET ratio; actives 0.18% (n = 200,000); inhibition, % at 8.4 µM; Toll-like receptor 4 (Homo sapiens) + Myeloid differentiation primary response protein …; AID 861, 2007; HeLa CL3-4 TLR4/MyD88 BLA complementation; in the data active means inhibition above about 25%
NTR1 ag: agonists of human NTR1, primary screen, imaging, U2OS cells, beta-arrestin-GFP, high content; activation, % at 20 µM; AID 493036, 2011; actives 0.17% (n = 330,000); Neurotensin receptor type 1 (Homo sapiens), P30989; NTR1-U2OS beta-arrestin-GFP spot imaging, agonist mode;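 active means activation at or above 40% of the spot to cytoplasm intensity ratio, with at least 20 cells analyzed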
Beta2AR agonist: beta2AR agonists driving receptor internalization, primary screen, cell-based, FAP fluorogen, flow cytometry; Beta-2 adrenergic receptor (Homo sapiens), P07550; Am2.2-beta2AR cells; response, % (concentration not given with the values); actives 0.43% (n = 340,000);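 active means response above a set limit, near 3 SD of response in nonfluorescent compounds, cut at about 42% in these data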
TLR9-MyD88 block: inhibitors of TLR9-MyD88 association in cells, primary screen, cell-based, CHO, BLA complementation, fluorescence; Toll-like receptor 9 (Homo sapiens) + Myeloid differentiation primary response protein …; actives 0.21% (n = 340,000); CCF4 FRET ratio; inhibition, % at 4.98 µM; AID 504734, 2011;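 active means inhibition above the mean over all tested compounds plus 3 SD, cut at about 21% in these data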
NOD2 RIPK2 conf: NOD2-RIPK2 binding disruptors, retest, confirmation, fluorescence, CHO cells, BLA complementation, triplicate | shares compounds with NOD2 RIPK2 PPI | inhibition, % at 4.98 µM | AID 624370, 2012 | actives 70% (n = 1,200) | CCF4 FRET;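 active means mean inhibition across replicates above a set limit taken from the earlier primary screen, cut at about 21% in these data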
NOD2 BLA counter: counter-screen for NOD2-RIPK2 interaction inhibitors: BLA reporter | actives 57% (n = 1,200) | shares compounds with NOD2 RIPK2 PPI | inhibition, % at 4.98 µM | CHO BLA reporter, CCF4 FRET ratio, counterscreen;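 active means mean inhibition above the low-control mean inhibition plus three low-control SD, cut at about 11% in these data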
A number is an active result; - = inactive; ? = inconclusive; . = no result shown. Compounds with a hit are over-represented: about 0.97% of the library has one in this group of screens.

SMILES	NOD2 RIPK2 PPI	A1 inh	TLR4 MyD88 comp	NTR1 ag	Beta2AR agonist	TLR9-MyD88 block	NOD2 RIPK2 conf	NOD2 BLA counter
O=C(CCC(=O)c1cccs1)Nc1ccc(N2CCCCC2)cc1	-	-	-	-	-	-	.	.
CC(C)(C)NC(=O)C(c1cc2ccccc2o1)n1c(=O)c(-c2cc3ccccc3[nH]2)nc2ccccc21 (stereo not given)	49.8	.	.	.	.	.	46.4	69.8
CCCCn1c(=O)[nH]c2nc3cc(N)ccc3nc2c1=O	26.2	-	-	.	-	-	31.1	36.8
Cc1cc(NC(=O)CSc2nc3cc(C(=O)NCCCOC(C)C)ccc3c(=O)n2Cc2ccco2)no1	30	-	-	-	-	-	-	-
O=C1C=C(c2c(O)ccc3ccccc23)c2ccccc2C1=O	21	.	.	.	76	-	-	-
O=C(O)c1cccnc1SCC(=O)N1CCCCCC1	-	-	-	-	-	-	.	.
CC(=O)Nc1cccc(-c2nnc3n2CC(C)S3)c1 (stereo not given)	-	-	-	-	-	-	.	.
CCCS(=O)(=O)N1CCC(C(=O)NCCCN2CCCC2=O)CC1	-	-	-	-	-	-	.	.
COc1ccc(-n2cc(C(=O)O)c3ccccc3c2=O)cc1	-	-	-	-	-	-	.	.
N#Cc1ccc(C#Cc2ccc3oc4ccccc4c(=O)c3c2)cc1	-	-	.	-	-	-	.	.
Cc1ccc(C2C=C(c3ccccc3)Nc3nc(N4C(=O)CCC4=O)nn32)cc1 (stereo not given)	44.8	.	-	-	-	.	32.7	34.6
CC[C@@]1(C(=O)OC)N[C@H](CN(C)C(=O)c2ccc(C(C)(C)C)cc2)[C@@H]2C(=O)N(Cc3ccccc3)C(=O)[C@@H]21	-	.	.	-	-	-	.	.
O=C(Cn1ncc(Cl)c(Cl)c1=O)NCC1CCCCC1	21.4	10.0	-	.	59.8	-	29.1	-
COc1ccc(-n2sc3ccccc3c2=O)cc1	26	.	.	.	.	-	44	-
CC1(C)CC(C(=O)Nc2ccccc2)C(=O)O1 (stereo not given)	-	-	.	-	-	-	.	.
COc1ccc2[nH]cc(/C=C/C(=O)c3ccccc3)c2c1	27	-	.	-	-	-	21	32
COc1cc(NC(=O)CCNS(=O)(=O)c2cc(Br)cnc2N)cc(OC)c1	-	-	.	-	-	-	.	.
O=c1oc2ccccc2cc1-c1nnc(NCc2ccco2)s1	35.2	-	-	-	-	-	35.8	41.0
O=C(Nc1ccsc1C(=O)NC1CCCCC1)c1ccc(F)cc1	-	-	-	-	-	-	.	.
COc1ccc(CCn2c(-n3nc(C)cc3C)nc3c2c(=O)[nH]c(=O)n3C)cc1	-	-	-	-	-	-	.	.
CCOc1ccccc1N1CCN(Cc2ccc(OC)c(OC)c2)CC1	-	-	-	-	-	-	.	.
COc1ccc(-n2sc3ccc(F)cc3c2=O)cc1	40	-	.	-	-	-	40	-
COc1cc(OC)c(OC)cc1/C=C/C(=O)c1ccc(NS(=O)(=O)c2ccc(C)cc2)cc1	34	-	-	-	-	-	34	40
CC1(C)CC(=O)C(C=Nc2ccc(C(=O)c3ccccc3)cc2N=CC2=C(O)CC(C)(C)CC2=O)=C(O)C1	27	-	-	-	-	-	-	-
Cc1ccc(NC(=O)Cn2ncc(Cl)c(Cl)c2=O)cc1S(=O)(=O)N1CCCCC1	34.2	?	.	-	-	-	43.0	10.5
SMILES	NOD2 RIPK2 PPI	A1 inh	TLR4 MyD88 comp	NTR1 ag	Beta2AR agonist	TLR9-MyD88 block	NOD2 RIPK2 conf	NOD2 BLA counter
Nc1ccc2nc3c(=O)n(CCc4ccccc4)c(=O)[nH]c3nc2c1	37.5	-	.	-	-	.	36.1	35.1
CCOC(=O)C1=CN2CCC[C@H]2CC1=O	-	.	.	-	-	-	.	.
O=C(c1ccc(Cl)c(S(=O)(=O)N2CCCC2)c1)N1CCN(c2ccccn2)CC1	-	-	-	-	-	-	.	.
COc1ccc(C(C(=O)NC(C)(C)C)n2c(=O)c(-c3cc4ccccc4[nH]3)nc3ccccc32)cc1 (stereo not given)	41.0	.	.	.	.	.	40.5	64.4
O=C(/C=C/c1c[nH]c2ccccc12)c1ccccc1	30	-	-	-	-	-	30	35
CCC(C)(C)n1nnnc1C(C(C)C)N(Cc1ccco1)Cc1cc2cc3c(cc2[nH]c1=O)OCO3 (stereo not given)	44	-	-	-	-	-	-	-
CC(c1ccccc1)n1c(CCCO)nc2ccccc21 (stereo not given)	24	-	.	-	-	-	-	-
CC(=O)Nc1ccc(NC(=O)c2ccc(NS(=O)(=O)c3cc(C(C)(C)C)ccc3C)cc2)cc1	38.9	-	-	-	-	-	-	-
O=C(O)c1cc(Cl)ccc1-c1ccc(/C=C/c2cc(C(F)(F)F)[nH]c(=O)n2)o1	23	-	-	-	-	-	33	42
CCOc1ccc(CNC(=O)CCS(=O)(=O)Cc2ccccc2C)cc1OC	-	-	-	-	-	-	.	.
COc1ccc(-c2nn(-c3ccccc3)cc2/C=N/NC(=O)c2ccc3c(c2)OCO3)cc1	.	-	-	-	.	.	.	.
COCCn1c(=O)[nH]c2cc(C(=O)Nc3nnc(C)s3)ccc21	94	-	.	-	-	-	-	-
CCC(C)(C)n1nnnc1C(C(C)C)N(Cc1cccnc1)Cc1ccco1 (stereo not given)	-	-	-	-	-	-	.	.
C=CCCCCCCCCc1nc(SCC(C)=O)n[nH]1	-	-	.	-	-	-	.	.
Oc1ccc(/C=N/Nc2ccnc3cc(Cl)ccc23)c(O)c1	-	-	.	-	-	-	.	.
Cc1cc(NC(=O)CSc2nnc(-c3ccccc3Cl)o2)no1	47	-	.	-	-	-	-	-
O=C(Nc1ccccc1)c1ccc(Nc2c([N+](=O)[O-])cc([N+](=O)[O-])c3ccccc23)cc1	-	-	-	-	-	-	.	.
O=C(O)CC(c1cccc(Cl)c1)n1cccc1 (stereo not given)	-	-	-	-	-	-	.	.
COc1cccc(/C=N/NC(=O)CSc2nnc(C)n2-c2ccccc2)c1O	-	-	-	-	-	-	.	.
CC(C(=O)NC1C(=O)N2C(C(=O)O)=C(CSc3nnnn3C)CSC12)n1cc(Br)cn1 (stereo not given)	-	-	-	-	-	-	.	.
CCCc1nnc(NC(=O)c2nc(S(=O)(=O)Cc3ccc(C)cc3)ncc2Cl)s1	32.4	-	.	-	-	-	29.9	17.9
O=C(O)C(=Cc1cccc([N+](=O)[O-])c1)c1ccccc1	-	.	.	.	.	-	.	.
CCOc1ccc(CNC(=O)CCc2cn(C)c3ccccc23)cc1OC	36.8	-	-	-	-	-	-	-
